Source: PubChem BioAssay (National Center for Advancing Translational Sciences (NCATS))
The list is not random: actives were taken first. Their share in the collection is about 7.4%.
NPC1 promoter act = activates the NPC1 promoter; Huh7 NPC1 promoter luciferase reporter, 24 h; Potency, µM (highest dose often 9.22 µM), for the others: at the top dose activation, usual class: activators; hit rate 2.4% among 320,000; AID 485313; also: % of control where 0% means no effect; nearly all actives have a fitted effect of over 60% in size
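Luminescence from an NPC1 promoter-driven luciferase reporter in stably transfected Huh7 cells was measured after 24 h compound treatment at 37 °C, followed by 10 min ambient incubation with luciferase detection reagent.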
Rab9 prom act = activates the Rab9 promoter. Potency, µM (series often up to 9.22 µM), for the others: at the highest dose activation, negative = inhibition, most hits filed as activators. hit rate 2.8% among 320,000. Huh7 Rab9 promoter-luciferase reporter, luminescence, 24 h. AID 485297; also: % of control where 0% means no effect; nearly all actives have a fitted effect of over 60% in size
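Luminescence read-out: Huh7 cells stably expressing Rab9-luciferase, treated 24 h with compound at 37 °C, then lysed with luciferase reagent for 10 min at ambient before reading.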
ELG1 genotox = induces genotoxicity in HEK293T cells with luciferase-tagged ELG1; HEK293T ELG1-luciferase reporter, luminescence, 16 h; Potency, µM (top dose mostly 46 µM), for the others: at the top dose activity change, positive = activation, usual class: activators; hit rate 1.3% among 330,000; also: % of control where 0% means no effect; nearly all actives have a fitted effect of over 60% in size
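DMSO vehicle served as control against compound-treated ELG1-luciferase HEK293T cells; exposure lasted 16 hr at 37 °C and 5% CO2, followed by ONE-Glo luminescence detection after 30 min.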
SMN2 splice enh = enhancers of SMN2 splice variant expression. HEK293 SMN2-luciferase splicing reporter, luminescence, 30-36 h. Potency, µM (top dose mostly 46.1 µM), without a hit: at the top dose activity change, positive = activation, most hits filed as activators. hit rate 2.8% among 210,000; also: % of control where 0% means no effect; nearly all actives have a fitted effect of over 55% in size
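qHTS luciferase splicing reporter: luminescence rises when SMN2 exon 7 is included in transfected HEK293 cells. Compound exposure lasted 30-36 h at 37C, with 4.5 mM final sodium butyrate as control, followed by a ONE-Glo read.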
FLuc counter = counter-screen for miR-21 project: firefly luciferase inhibitors or activators; P08659; purified FLuc, Km substrates, luminescence inhibition; Potency, µM (doses to about 57.5 µM), for the others: top-dose activity change, negative = inhibition, hits mostly inhibitors; hit rate 6.9% among 360,000; AID 588342;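 also: plate controls were vehicle for no effect and reference inhibitor for full effect; nearly all actives have a fitted effect of over 55% in size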
Target sequence (P08659 whole entry, looked up): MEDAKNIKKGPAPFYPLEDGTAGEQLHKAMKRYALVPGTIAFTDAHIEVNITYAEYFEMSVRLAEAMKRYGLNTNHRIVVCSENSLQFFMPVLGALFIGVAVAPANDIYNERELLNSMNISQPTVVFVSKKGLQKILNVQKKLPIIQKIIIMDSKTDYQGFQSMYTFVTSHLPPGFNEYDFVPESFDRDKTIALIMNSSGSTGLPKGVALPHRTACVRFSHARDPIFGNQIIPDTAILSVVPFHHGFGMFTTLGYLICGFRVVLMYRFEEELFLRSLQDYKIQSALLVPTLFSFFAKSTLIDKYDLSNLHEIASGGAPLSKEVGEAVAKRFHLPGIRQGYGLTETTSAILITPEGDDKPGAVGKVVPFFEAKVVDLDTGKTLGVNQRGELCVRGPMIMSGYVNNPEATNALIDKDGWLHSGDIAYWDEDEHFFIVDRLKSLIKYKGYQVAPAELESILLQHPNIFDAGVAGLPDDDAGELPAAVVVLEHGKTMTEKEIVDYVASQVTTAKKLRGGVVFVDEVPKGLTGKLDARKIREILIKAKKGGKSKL
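Purified P. pyralis luciferase, 10 nM final, with Km-level 10 uM D-luciferin and 10 uM ATP in 50 mM Tris acetate pH 7.5, 10 mM Mg acetate, 0.01% Tween-20, 0.05% BSA; 6-point qHTS titration about 60 µM downward; luminescence read.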
Active calls of the source: *; u = inconclusive; x = no result given; [ ] = another dose, or the depositor's remark. Calls follow the shape of the dose curve; as a rule, active = well fitted curve in the direction sought with a large enough effect; inconclusive = small, poorly fitted or top-dose-only effect, or another doubt; inactive = no such curve, though single readings can be large; an effect the other way counts as inactive or inconclusive. Potency is read from the fitted curve at half-maximal effect.

SMILES | NPC1 promoter act | Rab9 prom act | ELG1 genotox | SMN2 splice enh | FLuc counter
CCCNC(=O)C1=CC(c2ccc3c(c2)OCO3)=NS(=O)(=O)N1C | x | x | x | x | -18.0%
COc1cc(-c2ccc(N=C=O)c(OC)c2)ccc1N=C=O | x | x | x | -9.9% | x
Cc1c(C(=O)Nc2ccc(Br)cc2)cnn1C | u | u | u | 12.6µM* | 13.5µM*
N/C(=N\OC(=O)C1CCCCC1)c1ccccn1 | 25.2% | 18.6% | u | 11.7% | 2.39µM*
COc1ccc(-c2cc(C(=O)NC(C)c3ccccn3)c3ccccc3n2)cc1OC (stereo not drawn) | -1.4% | -6.3% | -4.4% | x | 7.57µM*
COc1cccc(-n2c(C)cc(/C=C3/C(=N)N4C(=NC3=O)SN=C4S(C)(=O)=O)c2C)c1 | 1.3% | 1.1% | 4.6% | 19.7% | 5.36µM*
Cc1cccc(C)c1OCC(=O)NCc1nnc(SCC(=O)NC2CCCCC2C)n1C (stereo not drawn) | -1.3% | 1.2% | 1.9% | 22.4µM* | 10.5%
COc1cc(OC)cc(C(=O)Nc2cccc(NC(=O)c3ccccc3)c2)c1 | -4.1% | 0.1% | -6.6% | x | 16.9µM*
COc1cccc(-c2nnc(SCc3nc4ccccc4s3)n2C)c1 | 9.2% | -0.5% | 15.3% | 2.2% | u
CCOC(=O)Cc1csc(NC(=O)/C=C\c2ccccc2Cl)n1 | 27.4% | u | 7.9% | x | 1.51µM*
C=C1C(CCl)(CCl)C2(Cl)C(Cl)C(Cl)C1(Cl)C2(Cl)Cl (stereo not drawn) | x | x | x | -5.1% | x
Cc1cc(C(=O)N/N=C/c2c(C)nn(-c3ccccc3)c2C)c(C)o1 | 21.7% | u | 8.2% | x | 21.3µM*
CCn1nc(C)c(/C=N/NC(=O)c2ccoc2C)c1C | 1.58µM* | u | u | u | 12µM*
Cc1ccc(OCc2nnc(SCC(=O)Nc3ccccc3C(C)C)o2)cc1 | x | x | x | x | -13.6%
O=C(c1cnn(-c2ccccc2)c1)c1ccc2ccccc2c1O | u | u | u | 12.6µM* | 7.57µM*
CCc1ccc(C(=O)c2oc3nc(C)cc(C)c3c2N)cc1 | 2.6% | 24.2% | 6.0% | -4.6% | 15.1µM*
C[N+]1(NCC[N@@+]2(C)CCc3ccccc3C2)CCCCC1 | x | x | x | -4.5%[9.22 µM] | x
O=C(Cn1c(=O)n(-c2ccc(Cl)cc2)c(=O)c2sc3ccccc3c21)NC1CCCC1 | x | x | x | -0.5% | -0.7%
CC(=O)Nc1ccc(C2NC(=O)c3ccccc3O2)cc1 (stereo not drawn) | 7.4% | 10.1% | -1.2% | x | -2.3%
O=C(Nc1cccc(F)c1)NC1CC2CCCC(C1)N2C1CC1 (stereo not drawn) | -0.9% | 2.6% | 2.4% | 15.3% | 1.5%
O=C(Nc1cccnc1)c1cc(-c2ccc(Br)cc2)nc2ccccc12 | -0.1% | 0.1% | 0.0% | x | 16.9µM*
O=c1nc2sc3ccccc3n2c(=O)n1-c1cccc(Cl)c1 | 12.7% | u | 4.61µM* | x | -3.6%
Cc1cccc(NC(=O)N2CCN(Cc3ccc(Cl)cc3)CC2)c1 | 2.7% | 5.4% | -7.7% | -42.0% | 0.0%
COc1cccc(C(=O)Nc2cc(Cl)c(O)c(Cl)c2)c1 | u | 11.6% | 7.9% | x | 15.1µM*
CCN(CC)c1ccc(NC(=O)CN(C)S(=O)(=O)c2cccc3nsnc23)c(C)c1 | x | x | x | 2.5% | -12.9%
SMILES | NPC1 promoter act | Rab9 prom act | ELG1 genotox | SMN2 splice enh | FLuc counter
C[n+]1c(/C=C/c2ccc(O)cc2)ccc2ccccc21 | -7.2% | -2.1% | 2.7% | x | 13.5µM*
CC1(C)C(=O)C(c2ccccc2)=C2CN3C(=O)N(CCc4ccccc4)C(=O)C3(Cc3ccccc3)C=C21 (stereo not drawn) | x | x | x | -16.6% | x
COc1cccc2cc(-c3csc(CCn4nc(C)cc4C)n3)c(=O)oc12 | -2.5% | 3.7% | -1.7% | -34.7% | -24.4%
CCn1nc(-c2ccccc2)c(-c2ccccc2)c(C(=O)Nc2ccc(NC(C)=O)cc2)c1=O | x | x | x | 4.7% | -18.3%
CCNc1ncc2nc(-c3cc(F)cc(F)c3)c(=O)n(Cc3cccs3)c2n1 | x | x | x | 4.7% | x
CC(=O)Nc1nonc1-c1nnc(SCc2ccccc2F)n1C | x | x | x | x | 1.0%
CCC1=C2CC[C@H]3C(=O)N(CC)C(=O)[C@H]3[C@H]2[C@@]2(C)C(=O)N(CC(=O)OC)C(=O)N2C1=O | x | x | x | -1.9% | x
